Assay outcomes (PubChem)
Rab9 promoter act = activates the Rab9 promoter. Huh7 Rab9 promoter-luciferase reporter, luminescence, 24 h. Potency, µM (top dose mostly 9.22 µM), for inactives: at the highest dose activation, negative = inhibition, most hits filed as activators. 320,000 compounds, 2.8% hits. AID 485297; also: % of control where 0% means no effect; nearly all actives have a fitted effect of over 60% in size
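Huh7 reporter line, Rab9 promoter upstream of luciferase. Compound exposure 24 h at 37 °C in reduced-serum medium with 10% FBS. Read-out: luminescence.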
ELG1 genotoxic = induces genotoxicity in HEK293T cells with luciferase-tagged ELG1; Potency, µM (top dose mostly 46 µM), inactives show at the highest dose activity change, positive = activation, usual class: activators; AID 504466; 330,000 compounds, 1.3% hits; HEK293T ELG1-luciferase reporter, luminescence, 16 h; also: % of control where 0% means no effect; nearly all actives have a fitted effect of over 60% in size
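DMSO vehicle served as control against compound-treated ELG1-luciferase HEK293T cells; exposure lasted 16 hr at 37 °C and 5% CO2, followed by ONE-Glo luminescence detection after 30 min.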
NPC1 promoter act = activators of NPC1 promoter. AID 485313. Potency, µM (highest dose often 9.22 µM), for inactives: at the highest dose activation, actives largely listed as activators. Huh7 NPC1 promoter luciferase reporter, 24 h. 320,000 compounds, 2.4% hits; also: % of control where 0% means no effect; nearly all actives have a fitted effect of over 60% in size
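Huh7 reporter cells (NPC1 promoter driving luciferase) are dosed with compound for 24 h at 37 °C, 5% CO2; luciferase detection reagent is then added and luminescence measured after 10 min at ambient temperature.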
SMN2 splice up = increases expression of the SMN2 splice variant | HEK293 SMN2-luciferase splicing reporter, luminescence, 30-36 h | Potency, µM (highest dose often 46.1 µM), without a hit: at the highest dose activity change, positive = activation, hits mostly activators | 210,000 compounds, 2.8% hits | AID 1458; also: % of control where 0% means no effect; nearly all actives have a fitted effect of over 55% in size
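qHTS luciferase splicing reporter: luminescence rises when SMN2 exon 7 is included in transfected HEK293 cells. Compound exposure lasted 30-36 h at 37C, with 4.5 mM final sodium butyrate as control, followed by a ONE-Glo read.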
FLuc counter = inhibits or activates purified firefly luciferase, miR-21 counter-screen; P08659; Potency, µM (highest dose often 57.5 µM), for inactives: at the top dose activity change, negative = inhibition, hits mostly inhibitors; 360,000 compounds, 6.9% hits; purified FLuc, Km substrates, luminescence inhibition;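 also: plate controls were vehicle for no effect and reference inhibitor for full effect; nearly all actives have a fitted effect of over 55% in size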
Target sequence (P08659 whole entry, looked up): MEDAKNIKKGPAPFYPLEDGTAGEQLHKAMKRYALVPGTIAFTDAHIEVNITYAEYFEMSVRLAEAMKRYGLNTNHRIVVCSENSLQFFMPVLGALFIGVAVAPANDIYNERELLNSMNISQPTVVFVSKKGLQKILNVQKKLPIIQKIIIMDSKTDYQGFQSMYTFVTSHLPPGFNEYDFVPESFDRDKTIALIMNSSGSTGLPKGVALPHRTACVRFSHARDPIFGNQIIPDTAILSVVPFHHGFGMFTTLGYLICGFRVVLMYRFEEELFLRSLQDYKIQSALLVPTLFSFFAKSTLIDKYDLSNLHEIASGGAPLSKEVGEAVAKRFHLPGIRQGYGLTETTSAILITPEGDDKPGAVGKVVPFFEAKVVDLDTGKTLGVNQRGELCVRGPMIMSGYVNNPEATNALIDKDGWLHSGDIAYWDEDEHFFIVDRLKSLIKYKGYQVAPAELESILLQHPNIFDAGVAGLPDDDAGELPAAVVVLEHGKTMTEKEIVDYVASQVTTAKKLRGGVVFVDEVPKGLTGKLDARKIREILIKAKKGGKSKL
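Biochemical qHTS of compounds, final roughly 60 µM downward over six points, against 10 nM purified firefly luciferase using Km concentrations of substrates (10 uM D-luciferin, 10 uM ATP) in Tris acetate pH 7.5 buffer; luminescence output.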
Luc counter = blocks Kinase-Glo luciferase, a counter-screen artifact; Q27757; Kinase-Glo luciferase, ATP luminescence, 8 min; Potency, µM (series often up to 38.3 µM), inactives show at the top dose activity change, negative = inhibition, most hits filed as inhibitors; 200,000 compounds, 0.28% hits; AID 1379; also: % is scaled to controls: 0 for no effect and ±100 for the full control effect; nearly all actives have a fitted effect of over 60% in size
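Light output from Kinase-Glo luciferase with luciferin and 10 uM ATP in 50 mM imidazole pH 7.2, KCl, MgCl2, Tween 20, BSA; compound pin-delivered, 8-min ambient incubation, then luminescence read.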
Active calls of the source: *; ? = inconclusive; / = not tested or not shown; [ ] = remark or other dose. In the library only some 7.5% were active in any assay of this set; here they are far more common. Calls follow the shape of the dose curve; as a rule, active = well fitted curve in the direction sought with a large enough effect; inconclusive = small, poorly fitted or top-dose-only effect, or another doubt; inactive = no such curve, though single readings can be large; an effect the other way counts as inactive or inconclusive. Potency is read from the fitted curve at half-maximal effect.

SMILES	Rab9 promoter act	ELG1 genotoxic	NPC1 promoter act	SMN2 splice up	FLuc counter	Luc counter
Cc1c(C(=O)OCCOc2ccccc2)[nH]c2c1C(=O)CCC2	?	?	4.5µM*	3.5µM*	0.95µM*	-4%
CCC(=O)N1N=C(c2ccc(Cl)cc2)CC1c1ccco1 (stereo not given)	-2%	2%	-5%	/	-23%	/
CC(=O)c1sc(NCc2ccc(C)cc2)nc1C	2.8µM*	23µM*	3.2µM*	/	15µM*	/
CCn1c(SCc2nc3ccccc3s2)nnc1-c1cccs1	?	?	18%	?	15µM*	-5%
Cc1ccc(CCNC(=O)c2cn(C)c3ccc(S(=O)(=O)N4CCCCC4)cc3c2=O)cc1	/	/	/	-5%	2%	/
Cc1ccc2nc(-c3ccc(NC(=S)NC4CC(C)(C)NC(C)(C)C4)cc3)sc2c1	?	?	?	?	11µM*	-8%
COc1cc(-c2nc(-c3ccc(Br)o3)no2)cc(OC)c1OC	-4%	-3%	-1%	-6%	2%	-4%
CCOC(=O)Cc1c(C)nc2cc(-c3ccc(C)cc3)[nH]n2c1=O	27%	?	18%	?	?	4%
CCC(C)NS(=O)(=O)c1ccc(NC(=O)c2cccs2)cc1 (stereo not given)	-2%	-2%	-8%	/	-1%	-2%
C/C(=N\NC(=O)OC(C)(C)C)c1ccc(-n2ccnc2)cc1	1%	0%	-1%	4%	-3%	1%
CCOc1ccc(C(=O)NCc2ccco2)cc1	22%	?	22%	9%	?	-8%
COC(C(=O)Nc1c(F)cccc1F)c1ccccc1 (stereo not given)	-2%	-3%	-4%	-4%	-7%	-2%
O=c1[nH]c(/C=C/c2ccc(Br)cc2)nc2ccccc12	0.4µM*	?	0.32µM*	/	0.17µM*	/
COc1ccc(CC(=O)NCCc2csc(-c3ccc(Cl)cc3)n2)cc1	/	/	/	/	-6%	/
COc1ccc(C=O)cc1COc1ccc2c(c1)OCO2	1%	4%	1%	/	?	/
O=[N+]([O-])c1cccc2ccc(/C=C/c3ccc(Cl)cc3)nc12	?	-1%	?	/	?	/
N#C/C(=C\c1ccc(OC(=O)c2ccc(Br)s2)cc1)c1nc2ccccc2[nH]1	?	18%	?	13µM*	-4%	-2%
O=S(=O)(Nc1ccc2ccccc2n1)c1ccccc1	18%	8%	10%	/	-8%	/
COc1ccc2oc(C(=O)OCC(=O)NC3CC3)c(C)c2c1	13%	19%	18%	/	?	/
Cc1ccc(C2CC(=O)n3nc(-c4ccc(Cl)cc4)nc3S2)cc1 (stereo not given)	/	/	/	-7%	?	/
CC(C)(C)c1ccc(-c2cc(C(=O)NNC(=O)Nc3ccccc3)c3ccccc3n2)cc1	21%	?	?	14µM*	0.48µM*	-10%
O=C(c1ccc(Cl)cc1)N1CCN(c2ncccn2)CC1	1%	-5%	2%	/	-2%	/
CN(C)c1ccc(NC(=S)NC23CC4CC(CC(C4)C2)C3)cc1	?	?	-2%	/	12µM*	/
CCc1nnc(NC(=O)CSc2ccc(-c3cccs3)nn2)s1	2%	-14%	0%	-5%	11µM*	2%
CCCc1cc(=O)oc2cc(OCC(=O)Nc3ccc(S(N)(=O)=O)cc3)ccc12	0%	4%	4%	/	-1%	/
SMILES	Rab9 promoter act	ELG1 genotoxic	NPC1 promoter act	SMN2 splice up	FLuc counter	Luc counter
CCc1nnc(SC(CC)C(=O)NCCOC)c2cc3occc3n12 (stereo not given)	/	/	/	/	-8%	/
O=C1c2ccccc2C(=O)c2c(O)ccc(O)c21	/	/	/	-3%	/	1%
Nc1nc(Nc2ccccc2F)nc(N2CCCC2)c1[N+](=O)[O-]	?	?	0%	/	17µM*	/
CCc1nnc(NC(=O)CSc2nc(-c3ccccc3)cc(-c3ccc(F)cc3)c2C#N)s1	-2%	2%	-7%	-16%	6%	-3%
COc1ccc(-c2cc3ccc(O)c(CN4CCCC(C)C4)c3oc2=O)cc1OC (stereo not given)	/	/	/	/	-10%	/
Fc1ccc(-c2cnn3c(-c4ccncc4)ccnc23)cc1	0.4µM*	7%	0.35µM*	4.5µM*	1.2µM*	-5%
CC1CCCN(S(=O)(=O)c2ccc3oc(=O)ccc3c2)C1 (stereo not given)	10%	0%	0%	/	2%	/
CCOc1ncccc1C(=O)NNC(=O)CSc1ccc(Cl)cc1	/	1%	/	/	/	/
O=c1c(Cl)c(N2CCN(c3ccc(F)cc3)CC2)cnn1-c1nc2ccccc2s1	?	?	29%	13µM*	19µM*	-3%
O=C(O)c1ccc(N/N=C/c2cc3ccccc3nc2Cl)cc1	2µM*	?	1.4µM*	/	0.76µM*	/
O=C(O)c1cccc(-n2cc(-c3cccc(C(F)(F)F)c3)cn2)c1	0.35µM*	?	0.32µM*	/	1.2µM*	/
O=C(N/N=C/C(Cl)=C/c1ccccc1)c1cnccn1	21%	17%	17%	14%	12µM*	-6%
CCN(CC)c1ccc(N=Nc2nn(C)c(C)c2[N+](=O)[O-])cc1	1.4µM*	5.8µM*	0.79µM*	14µM*	1.7µM*	-20%
CC1=NN(c2ccccc2)C(=O)/C1=C/c1c(O)n(-c2ccc(F)cc2)[nH]c1=O	19%	?	25%	-3%[1.84 µM]	0.6µM*	-1%
Nc1nonc1-n1nnc(C(=O)N/N=C/c2cccnc2)c1-c1ccccc1	3%	-4%	-5%	/	3%	/
Cc1ccc(NS(=O)(=O)c2cccc(C(=O)NCC(c3ccco3)N3CCCC3)c2)cc1 (stereo not given)	-2%	-2%	-1%	/	-5%	/
O=C(CN1CCN(C(=O)c2ccc(-c3nc4ccccc4s3)o2)CC1)Nc1ccc(F)cc1	25%	-5%	21%	/	17µM*	/
c1cncc(-c2nc(-c3ccco3)cs2)c1	22%	29%	18%	?	?	-4%
Cn1/c(=N\NC(=O)c2ccccc2Cl)sc2ccccc21	?	-3%	?	?	17µM*	3%
CCOc1ccccc1N(CC(=O)NCc1ccco1)C(=O)CCC(=O)Nc1nccs1	-5%	-2%	-4%	/	0%	/
CCOC(=O)c1cnn(-c2ccccn2)c1N	4µM*	?	4µM*	/	21µM*	-12%
COCc1cc(C)nc2oc(C(=O)c3ccccc3)c(N)c12	3%	4%	-1%	10%	17µM*	-3%
Brc1ccc(-c2nc(-c3ccccn3)no2)o1	?	?	0.56µM*	2.5µM*	1.5µM*	13µM*
